Results taken from PubChem BioAssay (NCATS).
Inconclusive results are not listed. Active and inactive are the calls of the source. Calls follow the shape of the dose curve; as a rule, active = well fitted inhibition curve with a large enough effect in the main read-out, with a control signal flat (not every such curve was filed as active); inconclusive = small, poorly fitted or top-dose-only effect, or effect the other way, or a change in a side signal; inactive = no such curve, though single readings can be large or run the other way.

Assay: Nrf2 qHTS screen for inhibitors: Validation (AID 493153);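 as to activity change, negative = inhibition: A549 cells with ARE-driven firefly luciferase reporter reporting Nrf2 activity; % of control where 0% means no effect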
Settings: A549 ARE-Fluc reporter, 18-24 h; Potency: luciferase luminescence; viability change: measured here: cytotoxicity max response; luciferase luminescence, at 46.1 µM (top of the series); activity change, negative = inhibition: at the top concentration
From the text: NIH Molecular Libraries Probe Production Network [MLPCN] NIH Chemical Genomics Center [NCGC] MLPCN Grant: R03-MH092170-01 Assay Provider: Shyam Biswal, Johns Hopkins University Assay Overview: Nrf2 is a transcription factor that maintains cellular redox homoestasis and protects cells from xenobiotics. Nrf2 binds to the antioxidant response element (ARE) to induce gene expression of a broad spectrum of genes that encode for antioxidants. […] Finding a small molecule that act as an inhibitor of Nrf2 function would represent a novel therapeutic target that could lead to improvement in survival of patients undergoing chemo- and/or radio- therapy. 1. Shibata, T., et al., Genetic Alteration of Keap1 Confers Constitutive Nrf2 Activation and Resistance to Chemotherapy in Gallbladder Cancer. Gastroenterology, 2008. 2. Sjoblom, T., et al., The consensus coding sequences of human breast and colorectal cancers. Science, 2006. 314(5797): p. 268-74.
Assay Protocol Summary: A concentration-response assay was performed with A549 ARE_Fluc cells which are suspended in 5% FBS OPTI-MEM. Five uL were dispensed into 1536-well white TC-treated plate using the Kalypsys dispenser to achieve a density of 5000 cells/well in all columns except column 1. The plate is incubated at 37deg C at 5% CO2 for 2 hours before 23 nL of compounds are added with the Kalypsys pin tool equipped with a 1,536-pin array containing 10-nL slotted pins (FP1S10, 0.457-mm diameter, 50.8 mm long; V&P Scientific). The control compounds Budesonide and Staurosporine are both added at a concentration of 2mM and Budesonide is also added as a 1:10 titration, starting at 200uM, to achieve dose-response. After an 18-24 hour incubation at 37deg C at 5% CO2, 5ul of medium is added to column 1. Afterwards 1ul of 5x of CellTiter-Fluor (Promega) is added to every well. The plate is then incubated at 37deg C at 5% CO2 for 30 minutes before they are read on the ViewLux (Perkin Elmer) for a fluorescent read Ex=405(10)/Em=525(10) for a 3 second exposure, 2x binning, and high gain. Then 3 uL of 3x BugLite is dispensed into all wells and the plate is incubated at ambient room temperature for 15 minutes. Afterwards another ViewLux read is performed using the clear filter to get a luminescent read with the settings of 40 second exposure, 2x binning, and high gain. Cytotoxicity is assessed through the first fluorescent read and then biochemical activity against Nrf2 is measured in the luminescent read.
With `O=C1NC(=O)C(c2ccccc2[N+](=O)[O-])=C1Nc1ccc(O)c(Cl)c1` the viability change was 5.73% and the “activity change, negative = inhibition” value was 7.84% (inactive).
In the case of `COc1cc2nc(N3CCN(C(=O)C4CCCO4)CC3)nc(N)c2cc1OC` (stereo not given), the “activity change, negative = inhibition” value is reported as 6.24% (inactive) and the viability change is reported as -1.63%.
With `NCCCCNCCCN` the “activity change, negative = inhibition” value was 4.07% (inactive) and the viability change was 3.72%.
In the case of `COc1cc2c(cc1OC)C1CC(=O)C(CC(C)C)CN1CC2` (stereo not given), the viability change is reported as -5.87% and the “activity change, negative = inhibition” value is reported as 5.14% (inactive).
With `O=c1c(O)c(-c2cc(O)c(O)c(O)c2)oc2cc(O)cc(O)c12` the “activity change, negative = inhibition” value was 6.86% (inactive) and the viability change was -7.68%.
In the case of `Nc1nc(N)c(N=O)c(OCC2CCCCC2)n1`, the “activity change, negative = inhibition” value is reported as 7.94% (inactive) and the viability change is reported as -2.98%.
For `O=C1c2c(O)cc(O)cc2OC(c2ccc(O)c(O)c2)C1O` (stereo not given), the viability change was -0.133% and the “activity change, negative = inhibition” value was 6% (inactive).
In the case of `CCN(CC)C(=S)SSC(=S)N(CC)CC`, the “activity change, negative = inhibition” value is reported as 25.1% (inactive) and the viability change is reported as 1.38%.
In the case of `O=C(CCc1ccc(O)cc1)c1c(O)cc(O)cc1O`, the viability change is reported as -1.1% and the “activity change, negative = inhibition” value is reported as 12.7% (inactive).
For `Cc1cccc(C#Cc2ccccc2)n1`, the viability change was 2% and the “activity change, negative = inhibition” value was 66.3% (inactive).
With `NC(=NCc1ccccc1)NC(=O)c1nc(Cl)c(N)nc1N` the “activity change, negative = inhibition” value was 38.8% (inactive) and the viability change was 2.7%.
With `COc1ccc2cc([C@H](C)C(=O)O)ccc2c1` the viability change was -8.13% and the “activity change, negative = inhibition” value was 7.34% (inactive).
In the case of `CNC[C@H](O)c1ccc(O)c(O)c1`, the viability change is reported as 3.45% and the “activity change, negative = inhibition” value is reported as 6.81% (inactive).
With `NNc1nncc2ccccc12` the “activity change, negative = inhibition” value was 55.3% (inactive) and the viability change was -2.74%.
With `C[C@@H](N)C1CCC(C(=O)Nc2ccncc2)CC1` (stereo not given in full) the viability change was 2.27% and the “activity change, negative = inhibition” value was -11% (inactive).
With `O=C(c1ccccc1)c1ccc2n1CCC2C(=O)O` (stereo not given) the viability change was 0.0927% and the “activity change, negative = inhibition” value was 0.627% (inactive).
For `O=c1ccc2ccc(O)c(O)c2o1`, the “activity change, negative = inhibition” value was -7.17% (inactive) and the viability change was 21%.
For `O=c1c(O)c(-c2ccc(O)cc2O)oc2cc(O)cc(O)c12`, the viability change was -13.4% and the “activity change, negative = inhibition” value was 2.88% (inactive).
For `CN(C)CCCC1(c2ccc(F)cc2)OCc2cc(C#N)ccc21` (stereo not given), the viability change was 6.56% and the “activity change, negative = inhibition” value was 2.02% (inactive).
With `Oc1ccc2ccccc2c1SSc1c(O)ccc2ccccc12` the viability change was 7.1% and the “activity change, negative = inhibition” value was 5.3% (inactive).
